MCF10A rerep: A quantitative high throughput screen for small molecules that induce DNA re-replication in MCF 10a normal breast cells; MCF 10A DNA re-replication, Hoechst nuclear intensity, 48 h; Potency, µM (top dose mostly 46.1 µM), for inactives: at the highest dose activity, positive = re-replication, actives largely listed as activators; 350,000 compounds, 2.9% hits; note: potency is the fitted concentration of half-maximal effect; % of control where 0% means no effect; nearly all actives have a fitted effect of over 50% in size
SW480 rerep: A quantitative high throughput screen for small molecules that induce DNA re-replication in SW480 colon adenocarcinoma cells | SW480 DNA re-replication, Hoechst DNA content imaging, 48 h | Potency, µM (top dose mostly 46.1 µM), inactives show at the highest dose re-replication activation, actives largely listed as activators | 340,000 compounds, 1.8% hits | AID 624297, 2012; note: potency is the fitted concentration of half-maximal effect; % of control where 0% means no effect; nearly all actives have a fitted effect of over 55% in size
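DNA re-replication was detected as more nuclei of elevated Hoechst intensity after 48 hr exposure to compound (23 nL pinned per well of 250 cells).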
KB-3-1 cytotox: qHTS assay for MDR1-selective chemotherapeutics: Primary screen using the parental adenocarcinoma cell KB-3-1. KB-3-1 viability, CellTiter-Glo ATP luminescence, 72 h. Potency, µM (titrated, usually from 46.1 µM), actives largely listed as cytotoxic. 400,000 compounds, 1.4% hits. AID 1347075, 2019; note: potency is the fitted concentration of half-maximal effect; % is set by controls: 0 for no effect and ±100 for the full control effect; nearly all actives have a fitted effect of over 60% in size
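Screening of KB-3-1 cells (DMEM, 10% FBS, phenol-red free) ran from lowest to highest compound concentration; after 72 h at 37 °C viability was read luminescently and curves fitted.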
D3 ag: qHTS of D3 Dopamine Receptor Agonist: qHTS. AID 652048, 2013. 410,000 compounds, 0.58% hits. D3R DiscoveRx beta-arrestin cells, luminescence, 90 min. D(3) dopamine receptor (Homo sapiens), P35462. max activation, %; in the data active = max activation above about 30%; note: 0% is about no effect
Target sequence (P35462 whole entry, looked up): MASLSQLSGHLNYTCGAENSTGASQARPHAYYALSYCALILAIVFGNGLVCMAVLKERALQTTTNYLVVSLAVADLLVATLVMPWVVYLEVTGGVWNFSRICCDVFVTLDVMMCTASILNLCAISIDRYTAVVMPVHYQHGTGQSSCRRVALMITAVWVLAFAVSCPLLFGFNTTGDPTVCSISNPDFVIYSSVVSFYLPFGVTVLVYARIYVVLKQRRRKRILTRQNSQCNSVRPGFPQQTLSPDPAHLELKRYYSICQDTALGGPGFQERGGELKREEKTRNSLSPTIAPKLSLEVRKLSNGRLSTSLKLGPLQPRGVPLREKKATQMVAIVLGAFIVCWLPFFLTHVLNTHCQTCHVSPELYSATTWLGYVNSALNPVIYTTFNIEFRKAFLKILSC
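Agonist mode: compounds and dopamine controls were applied to plated cells for 90 min at 37 degrees C after an overnight attachment at 1500 cells/well. Luminescent read-out followed 30 - 60 minutes at room temperature with DiscoveRx detection reagent.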
KB-V1 MDR tox: qHTS assay for MDR1-selective chemotherapeutics: Primary screen using the drug-selected MDR subline cells KB-V1; KB-V1 MDR cells viability, CellTiter-Glo, 72 h; Potency, µM (top dose mostly 46.1 µM), hits mostly cytotoxic; 400,000 compounds, 3.4% hits; note: potency is the fitted concentration of half-maximal effect; % is set by controls: 0 for no effect and ±100 for the full control effect; nearly all actives have a fitted effect of over 60% in size
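KB-V1 cells (P-gp-expressing MDR subline of KB-3-1) in phenol-red-free DMEM with 10% FBS were exposed to library compounds over a concentration series for 72 h at 37 degrees C. Viability read by CellTiter-Glo luminescence; concentration-effect curves fitted after normalization.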
D3 antag: qHTS of D3 Dopamine Receptor Antagonist: qHTS; D3R cells, DiscoveRx beta-arrestin luminescence, antagonist mode; active compounds read low; max response, negative = inhibition, %; 360,000 compounds, 2.5% hits; in the data active = max response below about -50%; inconclusive = no clear call, values can overlap the other calls; note: % is set by controls: 0 for no effect and ±100 for the full control effect
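Cells expressing the human receptor were seeded at 1500 cells/well, incubated overnight at 37 degrees C in 5% CO2, then exposed to library compounds with dopamine controls for 90 minutes at 37 degrees C before luminescent detection.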
* = called active by the depositor; i = inactive; u = inconclusive; x = no result given. Hits are enriched below; roughly 8.9% of the tested compounds scored in any of these assays. Unless noted, calls come from the whole dose curve; as a rule, active = well fitted curve in the direction sought with a large enough effect; inconclusive = small, poorly fitted or top-dose-only effect, or another doubt; inactive = no such curve, though single readings can be large; an effect the other way counts as inactive or inconclusive.

SMILES | MCF10A rerep | SW480 rerep | KB-3-1 cytotox | D3 ag | KB-V1 MDR tox | D3 antag
O=C(c1ccccc1)c1ccc(OCC(O)CN2CCN(S(=O)(=O)N3CCCCC3)CC2)cc1 (stereo unspecified) | 22% | 9% | 23µM* | 1 | 2.1µM* | 24
COc1cccc(N2CCN(CC(=O)Nc3ccc(S(=O)(=O)N4CCCCCC4)cc3)CC2)c1 | 12% | 4% | i | 1 | 21µM* | -17
COc1ccc(C2CC(c3ccccc3)=NN2C(=O)c2cccs2)cc1 (stereo unspecified) | 14% | 3% | i | 0 | i | 34
C/C(=N\NC(=O)c1c(Br)c(C)nn1C)c1ccc(NC(=O)C(C)Oc2ccc(Cl)cc2C)cc1 (stereo unspecified) | 16µM* | 9% | i | 0 | i | -2
Cc1ccc(Sc2nc(-c3ccccc3)nnc2C(F)(F)F)cc1 | 8.2µM* | u | i | -5 | i | -70*
Cn1c(=O)c2cc(C(=O)N3CCN(c4ccc(Cl)cc4)CC3)sc2c2ccccc21 | x | x | i | 11 | i | x
O=C(CN1C(=O)NC2(CCCCCC2)C1=O)N1CCC(Cc2ccccc2)CC1 | 25% | 1% | u | 4 | 18µM* | 7
Cc1ccc(-n2nc(C)c3c(C)c(CCC(=O)Nc4ccc(CN5CCCC5)cc4)c(C)nc32)cc1 | 26µM* | u | i | -8 | i | -25
COc1cc(/C=N/Nc2ccc(C(F)(F)F)cn2)ccc1O | 3% | 19% | i | 1 | i | 32
Cc1cccc(OCc2nn[nH]n2)c1C | 10% | -1% | i | 68* | i | -12
O=C(NC1CC1)c1ccc2nc(-c3ccco3)c(-c3ccco3)nc2c1 | x | x | i | x | i | x
O=C(CBr)c1ccc(Oc2ccc(C(=O)C[n+]3cccc(Br)c3)cc2)cc1 | x | x | i | x | i | x
CCOc1ccc(/C=C/c2nc(C#N)c(Nc3ccc(OCC)cc3)o2)cc1 | x | x | x | 3 | x | x
CC(C)CC1NC(=S)N(C2CCCCC2)C1=O (stereo unspecified) | 16µM* | u | i | 1 | i | 3
O=C(Nc1cccc(C(=O)OCc2cc(=O)n3ccsc3n2)c1)c1ccc(F)cc1 | x | x | i | 3 | u | x
CCCCOc1ccc(C(=O)NCC(=O)NCCOc2ccccc2OC)cc1 | 9% | 0.92µM* | i | 0 | i | -10
COc1c(C)cc(Br)cc1C(=O)Nc1ccc(Cc2ccncc2)cc1 | 16µM* | u | i | -2 | i | 2
O=C(O)c1ccc(Nc2nc3ccc(Cl)cc3[nH]2)cc1 | 4% | -10% | i | -14 | i | -54*
COc1ccc(-n2nc3cc(C)c(NC(=S)NC(=O)c4ccccc4C)cc3n2)cc1 | 3.7µM* | 11% | i | 23 | i | 24
CCOC(=O)CCn1nc(-c2ccc(Cl)cc2)cc1N | 4% | 2% | 21µM* | 1 | u | 4
CNC1=C(N(C(C)=O)c2ccc(Br)cc2)C(=O)c2ccccc2C1=O | 0.58µM* | 8.2µM* | u | -2 | u | -23
O=C(COc1ccccc1F)Nc1nnc(SCc2cc(=O)n3ccccc3n2)s1 | x | x | x | 1 | x | x
COc1ccc(OC)c(S(=O)(=O)NCC(c2cccs2)S(=O)(=O)c2ccc(F)cc2)c1 (stereo unspecified) | x | x | x | -1 | x | x
CS(=O)(=O)N(CC(=O)N1CCCC1)C1CCCCC1 | x | x | i | 3 | i | -13

Screening results: PubChem BioAssay, National Center for Advancing Translational Sciences (NCATS)
